Data published in PubChem BioAssay.
Calls of active or inactive are those of the source.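 Rule for the calls, unless noted: active = inhibition above 20% together with a positive visual image hit; inconclusive = visual image hit but inhibition not above 20%; inactive = no visual image hit.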

Legend:
[1] = inhibitors of TNFa-induced NFkB p65 translocation, primary screen, imaging, HUVEC, MLSMR starter and 10KST1 sets (AID 438); conditions: HUVEC TNFa-induced p65 nuclear translocation; cell count: measured here: nuclei count (cytotoxicity indicator), at 2.08 µM; inhibition: at 2 µM, stronger effect = higher value, 0% TNFa-plus-vehicle, 100% no-TNFa wells;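 note: compound added about 3h40 before a 20 min TNFalpha stimulation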;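 for inhibition: signal is the nuclear over cytoplasmic p65 intensity ratio per well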
[2] = reduction of polyQ htt aggregates in cells – imaging, exon1htt(103Q)mCFP cells, high-content imaging, primary screen (AID 483;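 active = visual image review flags a hit and inhibition of aggregation exceeds 20%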;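 note: compound exposure lasted 3 days before fixation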;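 for nuclei count: percent of the per-plate median nuclei count of sample wells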); conditions: exon1htt(103Q)mCFP cell line, aggregate imaging, at 2 µM; inhibition of aggregation: stronger effect = higher value; nuclei count: measured here: cell count, toxicity
[3] = endothelial E-selectin expression blockers – imaging, HUVEC, immunofluorescence, MLSMR starter and 10KST1 sets, primary screen (AID 487;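 active = visually confirmed hit in the image check and inhibition above 20%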;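 for inhibition: signal is fraction of cell area covered by stained E-selectin grains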;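 for nuclei count: 100% = median nuclei count of all wells on the same plate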); conditions: HUVEC TNFalpha-induced E-selectin immunofluorescence imaging, at 2 µM; inhibition: stronger effect = higher value; nuclei count: measured here: cell number, toxicity
[4] = target: Voltage-gated potassium channel subunit beta-2 (Rattus norvegicus) (UniProt P62483); test: inhibitors of rat Kvbeta2 reductase activity – biochemical, NADPH fluorescence, primary screen (AID 622;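 active = fluorescence slope higher than the sample average by over 3 SD, cut at about -0.22 in these data, passing the limit was not always enough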;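 note: slope of raw intensity against log time taken from 70 to 1610 s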); conditions: recombinant KvBeta, 4-cyanobenzaldehyde reduction, at 10 µM, stronger effect = higher value
Chain of Voltage-gated potassium channel subunit beta-2 (Rattus norvegicus) (P62483 whole entry, looked up): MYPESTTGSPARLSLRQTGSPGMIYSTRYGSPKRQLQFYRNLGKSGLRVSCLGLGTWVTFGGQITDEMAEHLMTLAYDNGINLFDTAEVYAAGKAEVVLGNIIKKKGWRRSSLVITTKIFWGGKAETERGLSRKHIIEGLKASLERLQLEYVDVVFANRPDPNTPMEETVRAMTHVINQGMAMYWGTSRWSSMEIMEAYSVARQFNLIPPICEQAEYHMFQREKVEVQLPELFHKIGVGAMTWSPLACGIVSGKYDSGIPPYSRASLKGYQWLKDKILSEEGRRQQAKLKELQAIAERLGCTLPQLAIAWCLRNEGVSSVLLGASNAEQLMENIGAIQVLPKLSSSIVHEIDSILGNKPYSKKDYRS

[5] = target: Voltage-gated potassium channel subunit beta-2 (Rattus norvegicus) (UniProt P62483); test: enhancers of rat Kvbeta2 NADPH turnover – biochemical, NADPH fluorescence, primary screen (AID 623;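 active = NADPH fluorescence slope more negative than the mean of all samples by about 3 SD, 99.7% confidence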;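 note: fluorescence intensity change per second fitted from 20 to 320 s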); conditions: Recombinant KvBeta, NADPH fluorescence decrease slope, 10 min; at 10 µM; stronger effect = lower value
[6] = target: Alpha-2C adrenergic receptor (Homo sapiens) (UniProt P18825); test: compounds altering alpha2C-coupled GIRK flux – cell-based, HEK293 alpha2C/GIRK1/2, thallium flux, primary screen (AID 624;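 active = fluorescence slope after compound addition differing from the mean of all screened samples at 99.7% confidence, in either direction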;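 note: slope of fluorescence ratio to pre-addition baseline per second over 15 to 24 s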); conditions: thallium flux BTC fluorescence, at 10 µM, actives lie on both sides
Chain of Alpha-2C adrenergic receptor (Homo sapiens) (P18825 whole entry, looked up): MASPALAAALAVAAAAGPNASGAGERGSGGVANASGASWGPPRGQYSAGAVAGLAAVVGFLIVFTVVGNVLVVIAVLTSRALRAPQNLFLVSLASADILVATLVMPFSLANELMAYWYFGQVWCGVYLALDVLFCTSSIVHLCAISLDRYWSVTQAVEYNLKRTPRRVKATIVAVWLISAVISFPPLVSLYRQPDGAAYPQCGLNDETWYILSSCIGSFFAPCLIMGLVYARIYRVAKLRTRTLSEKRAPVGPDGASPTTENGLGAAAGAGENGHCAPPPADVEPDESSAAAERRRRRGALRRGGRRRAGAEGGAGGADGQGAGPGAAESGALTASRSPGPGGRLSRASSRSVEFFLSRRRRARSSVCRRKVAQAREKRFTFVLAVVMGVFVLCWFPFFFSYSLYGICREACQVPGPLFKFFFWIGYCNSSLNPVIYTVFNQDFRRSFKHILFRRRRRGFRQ

[7] = blockers of RIG-like receptor reporter activation – cell-based, Sendai virus stimulus, luciferase, 10K MLSCN set, TLR/RLR signaling modifier project, primary screen (AID 602276;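 active = inhibition at or above 50% at 10 µM; inactive = inhibition below 50%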;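 note: firefly luciferase from ISG56 promoter only with Renilla not read in this screen; 0% = Sendai virus plus DMSO and 100% = medium plus DMSO without virus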); conditions: HEK293 RL24 IRF3 luciferase reporter, at 10 µM, stronger effect = higher value
[8] = TLR3 IRF3 reporter activation blockers – cell-based, poly I:C stimulus, luciferase, 10K MLSCN set, primary screen (AID 602277;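 active = inhibition of the reporter signal at or above 50%; inactive = inhibition below 50%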); conditions: HEK293-TLR3 RL24 IRF3 luciferase reporter, at 10 µM, stronger effect = higher value

Compound | cell count [1] | inhibition [1] | inhibition of aggregation [2] | nuclei count [2] | inhibition [3] | nuclei count [3] | fluorescence slope [4] | NADPH fluorescence slope [5] | slope [6] | inhibition [7] | inhibition [8]
COc1cc2c(cc1NCc1ccccn1)oc1ccccc12 | 304 | -1.5% (inactive) | 20.3% (inactive) | 66.4% | -27.9% (inactive) | 90.6% | -0.365 (inactive) | -4.6e-05 (inactive) | 0.00538 (inactive) | -24.8% (inactive) | -70.7% (inactive)
Cn1c(SCC(=O)N2CCN(c3cccc(Cl)c3)CC2)nnc1-c1ccncc1 | 689 | -5.1% (inactive) | -15% (inactive) | 104% | -92% (inactive) | 142% | -0.373 (inactive) | 2.3e-06 (inactive) | 0.00664 (inactive) | 1.74% (inactive) | -27.2% (inactive)
Cc1cc(C)c(NC(=O)C2CSCCS2)c(C)c1 (stereo not drawn) | 484 | 4.7% (inactive) | 23.2% (inactive) | 96% | -55.7% (inactive) | 111% | -0.392 (inactive) | -6.2e-05 (inactive) | 0.00428 (inactive) | -3.4% (inactive) | -35.7% (inactive)
Cc1cccc(-n2ncc3c(N4CCC5(CC4)OCCO5)ncnc32)c1 | 617 | 1.3% (inactive) | -14.8% (inactive) | 97.6% | -15.1% (inactive) | 107% | -0.549 (inactive) | -6.5e-05 (inactive) | 0.00695 (inactive) | -34.4% (inactive) | -101% (inactive)
COc1cccc(N2CCN(C(=O)C3C4C=CC5(CN(Cc6ccccc6Cl)C(=O)C35)O4)CC2)c1 (stereo not drawn) | 606 | -11.6% (inactive) | -3% (inactive) | 58.2% | -66.5% (inactive) | 123% | -0.402 (inactive) | -3.2e-05 (inactive) | 0.00266 (inactive) | -0.268% (inactive) | 13.1% (inactive)
Nc1nnnn1/N=C/c1ccccc1OCc1ccccc1 | 474 | 4.5% (inactive) | -2.8% (inactive) | 101% | -283% (inactive) | 138% | -0.496 (inactive) | -4.4e-05 (inactive) | 0.00612 (inactive) | 7.71% (inactive) | 0.143% (inactive)
CCC(=O)Nc1cc2nn(-c3ccccc3)nc2cc1Cl | 442 | -2.1% (inactive) | 7.1% (inactive) | 105% | -94.2% (inactive) | 255% | -0.413 (inactive) | -5.9e-07 (inactive) | 0.00584 (inactive) | -10.5% (inactive) | -46.9% (inactive)
COc1ccc(OC)c(Nc2nc(-c3sc(N)nc3C)cs2)c1 | 715 | -8.6% (inactive) | 11.3% (inactive) | 104% | -77.1% (inactive) | 105% | -0.34 (inactive) | -4.1e-05 (inactive) | 0.00384 (inactive) | -4.79% (inactive) | -10.6% (inactive)
Cc1ccc(-c2cc(C(=O)NCCN3CCOCC3)no2)cc1 | 605 | 1.9% (inactive) | 41.6% (inactive) | 69.9% | -4% (inactive) | 101% | -0.452 (inactive) | 8.4e-05 (inactive) | 0.0051 (inactive) | -29.5% (inactive) | -36.6% (inactive)
COC(=O)COc1cccc(NC(=O)COc2ccccc2)c1 | 349 | -2.7% (inactive) | -0.4% (inactive) | 115% | -94.8% (inactive) | 104% | -0.336 (inactive) | 3.4e-07 (inactive) | 0.00642 (inactive) | 1.13% (inactive) | 20.7% (inactive)
CCOc1ccc(NC(=O)c2ccccc2O)cc1 | 558 | -1.7% (inactive) | 9.7% (inactive) | 71.8% | -114% (inactive) | 96.2% | -0.622 (inactive) | -2e-05 (inactive) | 0.00439 (inactive) | -59.1% (inactive) | -110% (inactive)
CC(Oc1ccc(Cl)cc1Cl)C(=O)Nc1ncccn1 (stereo not drawn) | 433 | 2.5% (inactive) | -1% (inactive) | 102% | 51.5% (inactive) | 124% | -0.409 (inactive) | 9.1e-05 (inactive) | 0.006 (inactive) | -4.61% (inactive) | -6.91% (inactive)
COc1cccc(C2CC(c3c(Cl)cccc3Cl)n3nc(N)nc3N2)c1 (stereo not drawn) | 568 | 13.8% (inactive) | -23.3% (inactive) | 75.1% | 25.6% (inactive) | 92.1% | -0.504 (inactive) | -1.9e-05 (inactive) | 0.00695 (inactive) | 22.2% (inactive) | 23.9% (inactive)
